Results published in PubChem BioAssay AID1159580 (chemical genetic matrix, 2015).
The campaign covered roughly 5,500 compounds. About 2,000 (36%) were called active. Roughly 18% stayed inconclusive and do not appear here. No stated cut-off is given here; in the data, active means normalized growth mostly below about 0.91 (no sharp cut-off); inconclusive means no clear call, values can overlap the other calls; inactive means mostly above about 0.92. Some of the results follow.

Assay: chemical genetic growth profiling, strain panel (AID 1159580);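 further: tested at 20 µM; growth read once vehicle control cultures reached saturation at 30 °C; 1 = growth at the plate median or of vehicle wells; lower values mean less growth of the strain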
Conditions: growth OD

Measured: normalized growth

Clc1ccc(CSC(Cn2ccnc2)c2ccc(Cl)cc2Cl)cc1 (stereo not given)
active: S. cerevisiae deletion strains, locus YJR075W, strain HOC1, hits give low values 0.0603 | S. cerevisiae deletion strains, locus YKL009W, strain mrt4, hits give low values 0.0877 | S. cerevisiae deletion strains, locus YKL068W, hits give low values 0.0746 | S. cerevisiae deletion strains, locus YKL085W, strain MDH1 (second series), hits give low values 0.0615 | S. cerevisiae deletion strains, locus YKL085W, strain MDH1, hits give low values 0.0615 | S. cerevisiae deletion strains, locus YKL160W, strain elf1, hits give low values 0.065 | S. cerevisiae deletion strains, locus YKL190W, strain CNB1, hits give low values 0.0451 | S. cerevisiae deletion strains, locus YKR001C, strain vps1, hits give low values 0.0681 | S. cerevisiae deletion strains, locus YKR026C, strain gcn3, hits give low values 0.0654 | S. cerevisiae deletion strains, locus YKR091W, strain srl3, hits give low values 0.0606 | S. cerevisiae deletion strains, locus YLL001W, strain dnm1, hits give low values 0.0654 | S. cerevisiae deletion strains, locus YLL026W, hits give low values 0.0574 | S. cerevisiae deletion strains, locus YLL041C, strain sdh2, hits give low values 0.0577 | S. cerevisiae deletion strains, locus YLR027C, strain aat2, hits give low values 0.0604 | S. cerevisiae deletion strains, locus YLR039C, strain RIC1, hits give low values 0.079 | S. cerevisiae deletion strains, locus YLR058C, strain SHM2, hits give low values 0.0452 | S. cerevisiae deletion strains, locus YLR102C, strain apc9, hits give low values 0.0588 | S. cerevisiae deletion strains, locus YLR113W, strain HOG1, hits give low values 0.116 | S. cerevisiae deletion strains, locus YLR221C, strain rsa3, hits give low values 0.0604 | S. cerevisiae deletion strains, locus YLR258W, strain gsy2, hits give low values 0.0614 | S. cerevisiae deletion strains, locus YLR262C, strain YPT6 (second series), hits give low values 0.0789 | S. cerevisiae deletion strains, locus YLR262C, strain YPT6, hits give low values 0.103 | S. cerevisiae deletion strains, locus YLR268W, strain sec22, hits give low values 0.0568 | S. cerevisiae deletion strains, locus YLR320W, strain mms22, hits give low values 0.0761 | S. cerevisiae deletion strains, locus YLR330W, strain CHS5, hits give low values 0.0514 | S. cerevisiae deletion strains, locus YLR342W, strain FKS1 (second series), hits give low values 0.0606 | S. cerevisiae deletion strains, locus YLR342W, strain FKS1, hits give low values 0.0676 | S. cerevisiae deletion strains, locus YLR357W, strain rsc2, hits give low values 0.12 | S. cerevisiae deletion strains, locus YLR370C, strain arc18, hits give low values 0.0635 | S. cerevisiae deletion strains, locus YLR371W, strain rom2, hits give low values 0.0606 | S. cerevisiae deletion strains, locus YLR384C, strain iki3, hits give low values 0.0593 | S. cerevisiae deletion strains, locus YLR418C, strain cdc73, hits give low values 0.0853 | S. cerevisiae deletion strains, locus YML016C, strain PPZ1, hits give low values 0.0444 | S. cerevisiae deletion strains, locus YML032C, strain rad52, hits give low values 0.0643 | S. cerevisiae deletion strains, locus YML120C, strain ndi1, hits give low values 0.0571 | S. cerevisiae deletion strains, locus YML124C, strain tub3, hits give low values 0.0572 | S. cerevisiae deletion strains, locus YMR058W, strain fet3, hits give low values 0.0638 | S. cerevisiae deletion strains, locus YMR078C, strain ctf18, hits give low values 0.0695 | S. cerevisiae deletion strains, locus YMR125W, strain sto1, hits give low values 0.0785 | S. cerevisiae deletion strains, locus YMR129W, hits give low values 0.0574 | S. cerevisiae deletion strains, locus YMR205C, strain PFK2, hits give low values 0.0897 | S. cerevisiae deletion strains, locus YMR223W, strain ubp8, hits give low values 0.0591 | S. cerevisiae deletion strains, locus YMR231W, strain pep5, hits give low values 0.146 | S. cerevisiae deletion strains, locus YMR263W, strain SAP30, hits give low values 0.0544 | S. cerevisiae deletion strains, locus YMR307W, strain GAS1, hits give low values 0.12 | S. cerevisiae deletion strains, locus YNL067W, strain RPL9B, hits give low values 0.0471 | S. cerevisiae deletion strains, locus YNL071W, strain lat1, hits give low values 0.0619 | S. cerevisiae deletion strains, locus YNL128W, strain TEP1, hits give low values 0.0608 | S. cerevisiae deletion strains, locus YNL183C, strain NPR1, hits give low values 0.000263 | S. cerevisiae deletion strains, locus YNL209W, strain ssb2, hits give low values 0.0676 | S. cerevisiae deletion strains, locus YNL233W, strain BNI4, hits give low values 0.0515 | S. cerevisiae deletion strains, locus YNL248C, strain rpa49, hits give low values 0.0789 | S. cerevisiae deletion strains, locus YNL250W, strain rad50, hits give low values 0.0722 | S. cerevisiae deletion strains, locus YNL271C, strain bni1, hits give low values 0.0682 | S. cerevisiae deletion strains, locus YNL298W, strain CLA4, hits give low values 0.0628 | S. cerevisiae deletion strains, locus YNL307C, strain MCK1, hits give low values 0.0686 | S. cerevisiae deletion strains, locus YNL322C, strain KRE1 (second series), hits give low values 0.0666 | S. cerevisiae deletion strains, locus YNL322C, strain KRE1, hits give low values 0.045 | S. cerevisiae deletion strains, locus YNR049C, strain mso1, hits give low values 0.0586 | S. cerevisiae deletion strains, locus YNR052C, strain pop2, hits give low values 0.0598 | S. cerevisiae deletion strains, locus YOL006C, strain TOP1, hits give low values 0.0991 | S. cerevisiae deletion strains, locus YOL012C, strain htz1 0.137 | S. cerevisiae deletion strains, locus YOL147C, strain pex11, hits give low values 0.0557 | S. cerevisiae deletion strains, locus YOR001W, strain rrp6, hits give low values 0.0726 | S. cerevisiae deletion strains, locus YOR061W, strain CKA2, hits give low values 0.0436 | S. cerevisiae deletion strains, locus YOR069W, strain VPS5, hits give low values 0.0456 | S. cerevisiae deletion strains, locus YOR070C, strain gyp1, hits give low values 0.0632 | S. cerevisiae deletion strains, locus YOR080W, strain dia2, hits give low values 0.0638 | S. cerevisiae deletion strains, locus YOR083W, strain WHI5, hits give low values 0.0689 | S. cerevisiae deletion strains, locus YOR106W, strain vam3, hits give low values 0.0699 | S. cerevisiae deletion strains, locus YOR136W, strain idh2, hits give low values 0.0693 | S. cerevisiae deletion strains, locus YOR144C, strain elg1, hits give low values 0.0562 | S. cerevisiae deletion strains, locus YOR184W, strain ser1, hits give low values 0.0618 | S. cerevisiae deletion strains, locus YOR231W, strain MKK1, hits give low values 0.102 | S. cerevisiae deletion strains, locus YOR265W, strain rbl2, hits give low values 0.0591 | S. cerevisiae deletion strains, locus YOR270C, strain vph1, hits give low values 0.111 | S. cerevisiae deletion strains, locus YOR290C, strain snf2, hits give low values 0.0745 | S. cerevisiae deletion strains, locus YOR316C, strain cot1, hits give low values 0.0584 | S. cerevisiae deletion strains, locus YPL051W, strain arl3, hits give low values 0.0666 | S. cerevisiae deletion strains, locus YPL078C, strain atp4, hits give low values 0.0762 | S. cerevisiae deletion strains, locus YPL106C, strain sse1, hits give low values 0.0973 | S. cerevisiae deletion strains, locus YPL240C, strain hsp82, hits give low values 0.0582 | S. cerevisiae deletion strains, locus YPL241C, strain CIN2, hits give low values 0.0455 | S. cerevisiae deletion strains, locus YPL256C, strain CLN2, hits give low values 0.113 | S. cerevisiae deletion strains, locus YPR119W, strain clb2, hits give low values 0.061 | S. cerevisiae deletion strains, locus YPR141C, strain kar3, hits give low values 0.0736 | S. cerevisiae deletion strains, locus YPR163C, strain tif3, hits give low values 0.067 | S. cerevisiae deletion strains, locus YPR167C, strain met16, hits give low values 0.0596 | S. cerevisiae deletion strains, strain wtn01, hits give low values 0.0571 | S. cerevisiae strains, strain wild type, hits give low values 0.0459
